Only some compounds are listed: those with a hit (about 3.5% of all), similar ones and a draw of the others.
FBW7 act: activators of human E3 ligase FBW7; Q969H0; AlphaScreen FBW7–phospho-cyclin E peptide binding, activator screen; normalized activity (activation), % at 26.1 µM; 650,000 tested, 0.13% active; in the data active = normalized activity above about 1.9%;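 also: purified mutant Fbw7 with reduced substrate affinity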
GPR151 ag: human GPR151 activation; activation, % at 11.2 µM; AID 1508602; 650,000 tested, 1% active; PathHunter beta-arrestin GPR151 cells, luminescence; in the data active = activation above about 4.9%;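 also: 0% = median of compound wells and 100% = cells with positive control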
TEAD-YAP block: TEAD-YAP interaction inhibition. HEK-TIYL cells, TEAD-Gal4/YAP UAS-luciferase luminescence. inhibition, % at 9.12 µM. 640,000 tested, 1.4% active. AID 1259422; in the data active = inhibition above about 32%;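 also: 0% = median of test compound wells and 100% = reference inhibitor wells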
MITF primary: human MITF inhibition, primary screen | AlphaScreen MITF homodimerization, bead proximity signal | O75030 | inhibition, % at 2.6 µM | 650,000 tested, 0.91% active; in the data active = inhibition above about 50%;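 also: 0% = vehicle wells with protein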
Target sequence (O75030 whole entry, looked up): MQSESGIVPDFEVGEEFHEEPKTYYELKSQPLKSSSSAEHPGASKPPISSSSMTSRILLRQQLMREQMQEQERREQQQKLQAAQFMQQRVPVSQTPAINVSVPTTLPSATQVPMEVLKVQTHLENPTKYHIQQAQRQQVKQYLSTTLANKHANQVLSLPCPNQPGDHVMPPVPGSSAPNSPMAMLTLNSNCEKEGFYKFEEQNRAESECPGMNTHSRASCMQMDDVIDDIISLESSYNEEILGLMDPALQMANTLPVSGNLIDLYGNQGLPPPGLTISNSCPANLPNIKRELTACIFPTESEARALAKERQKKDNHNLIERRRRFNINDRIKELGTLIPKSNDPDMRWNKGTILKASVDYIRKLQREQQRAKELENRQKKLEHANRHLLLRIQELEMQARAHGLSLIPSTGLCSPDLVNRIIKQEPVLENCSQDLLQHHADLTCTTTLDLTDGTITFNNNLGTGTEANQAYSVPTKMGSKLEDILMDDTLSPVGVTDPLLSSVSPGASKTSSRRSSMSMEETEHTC
The depositor's hits bear a star.

SMILES	FBW7 act	GPR151 ag	TEAD-YAP block	MITF primary
Cn1c(C(=O)O)c(CC(=O)Nc2ccc3c(c2)OCCO3)c2ccccc21	0	-1	35*	21
CCOc1ccc(-n2cc(-c3ccccc3)c3c(SC)ncnc32)cc1	0	3	8	-17
CC(C)(C)c1ccc(C(=O)NCCOc2ccccc2Cl)cc1	0	2	66*	13
COc1ccc(/C=C2/C(=O)ON=C2c2ccccc2)cc1OC	-1	2	-26	65*
C=CCn1c(SCC(=O)Nc2ccc(F)cc2F)nnc1-c1ccccc1O	0	0	48*	-7
CC1CCC(C(C)C)C(OC(=O)c2cc([N+](=O)[O-])ccc2Cl)C1 (stereo unspecified)	5.5*	3	3	-5
CC(C)Nc1c2ccccc2nc2ccccc12	0	1	73*	-5
CCOC(=O)c1cccc(NC(=O)c2ccc(Cl)c(Cl)c2)c1	0	0	-61	12
COc1ccc(CCNc2cc(N3CCN(C)CC3)ccc2[N+](=O)[O-])cc1OC	0	1	48*	-1
CCCCN1C=CC(=C2C(=O)c3ccccc3C2=O)C=C1	1	-8	96*	18
CCn1c(C)cc(/C=C2/NC(=O)N(c3ccccc3)C2=O)c1C	0	-1	33*	2
CCOC(=O)c1cnn(-c2ccccc2Cl)c1CNCc1csc(C)n1	0	4	4	-4
CC(C)(C)c1ccc(C(=O)CC(NCCCn2ccnc2)C(=O)O)cc1 (stereo unspecified)	0	1	1	0
CN(C)c1cccc(Nc2ccnc3c(-c4ccc(O)cc4)cnn23)c1	0	1	-38	-9
O=C(c1cc2n(n1)C(C(F)(F)F)CC(c1ccc3c(c1)OCO3)N2)N1CCN(c2cccc(Cl)c2)CC1 (stereo unspecified)	3.7*	0	-6	19
Cc1ccccc1Nc1nc(N)nc(COC(=O)c2cc(F)cc(F)c2)n1	0	1	-7	-6
CC1(C)CC(=O)C([N+](=O)[O-])=C(NCc2ccccc2)C1	0	0	2	1
Cc1cccc(NC(=O)c2ccc3c(c2)OCCO3)n1	0	-9	-19	-11
COCCNC(=O)c1ccc2cncc(-c3ccsc3)c2n1	0	0	78*	14
Cc1ccc(N2CCN(c3ncnc4c3c(-c3ccccc3)cn4-c3ccc(Br)cc3)CC2C)cc1 (stereo unspecified)	3.7*	-1	-5	-3
Cc1nc(O)c(C(c2ccc([N+](=O)[O-])cc2)c2c(O)nc(C)[nH]c2=O)c(=O)[nH]1	0	1	1	-8
O=C(CSc1nc2ccccc2[nH]1)Nc1cc(Cl)ccc1O	0	0	33*	-8
CCSc1nc2sccn2c(=O)c1C(=O)Nc1cccc(N(C)C)c1	-1	1	3	-14
O=C1CC(C23CC4CC(CC(C4)C2)C3)=NN1c1ccccc1	0	2	33*	15
CC(C)C[C@H]1NC(=O)[C@@H]2C[C@H](NC(=O)c3c(Cl)cccc3Cl)CN2C1=O	0	0	-13	-4
SMILES	FBW7 act	GPR151 ag	TEAD-YAP block	MITF primary
COc1ccc(-c2csc(N)n2)c(F)c1	0	0	-33	0
COc1cccc2cc(C(=O)N3CCN(CCO)CC3)c(=O)oc12	0	0	4	0
COC(=O)c1sc(N)c(C(=O)OC)c1COC(=O)c1c(C)noc1C	0	-1	46*	9
Cc1ccc(C(=O)Nc2ccccn2)cc1C	0	-10	44*	18
CC(=O)NCC1(c2ccccc2)SC(NC(C)=O)=NN1C(C)=O (stereo unspecified)	0	0	60*	16
O=C(OCc1ccccc1)N1CCCN(CCc2ccncc2)CC1	1.9*	0	-11	5
Oc1c(C(c2cccs2)N2CCOCC2)cc(Cl)c2cccnc12 (stereo unspecified)	0	0	57*	7
CC(=O)Nc1ccc(N=Cc2ccccc2[N+](=O)[O-])cc1	0	0	10	6
CCc1sc(NC(=O)CN2C(=O)c3ccccc3C2=O)nc1-c1ccccc1	0	2	6	0
C=CCNC(=O)c1cc(-c2ccc(O)cc2)on1	0	-1	34*	6
O=C(Nc1ccc([N+](=O)[O-])cc1)Nc1nc2c(ccc3ccccc32)s1	0	-2	13	1
